Test [1] deals with T1, Ephrin type-B receptor 1 (Homo sapiens) (UniProt P54762).
T1 sequence (whole entry): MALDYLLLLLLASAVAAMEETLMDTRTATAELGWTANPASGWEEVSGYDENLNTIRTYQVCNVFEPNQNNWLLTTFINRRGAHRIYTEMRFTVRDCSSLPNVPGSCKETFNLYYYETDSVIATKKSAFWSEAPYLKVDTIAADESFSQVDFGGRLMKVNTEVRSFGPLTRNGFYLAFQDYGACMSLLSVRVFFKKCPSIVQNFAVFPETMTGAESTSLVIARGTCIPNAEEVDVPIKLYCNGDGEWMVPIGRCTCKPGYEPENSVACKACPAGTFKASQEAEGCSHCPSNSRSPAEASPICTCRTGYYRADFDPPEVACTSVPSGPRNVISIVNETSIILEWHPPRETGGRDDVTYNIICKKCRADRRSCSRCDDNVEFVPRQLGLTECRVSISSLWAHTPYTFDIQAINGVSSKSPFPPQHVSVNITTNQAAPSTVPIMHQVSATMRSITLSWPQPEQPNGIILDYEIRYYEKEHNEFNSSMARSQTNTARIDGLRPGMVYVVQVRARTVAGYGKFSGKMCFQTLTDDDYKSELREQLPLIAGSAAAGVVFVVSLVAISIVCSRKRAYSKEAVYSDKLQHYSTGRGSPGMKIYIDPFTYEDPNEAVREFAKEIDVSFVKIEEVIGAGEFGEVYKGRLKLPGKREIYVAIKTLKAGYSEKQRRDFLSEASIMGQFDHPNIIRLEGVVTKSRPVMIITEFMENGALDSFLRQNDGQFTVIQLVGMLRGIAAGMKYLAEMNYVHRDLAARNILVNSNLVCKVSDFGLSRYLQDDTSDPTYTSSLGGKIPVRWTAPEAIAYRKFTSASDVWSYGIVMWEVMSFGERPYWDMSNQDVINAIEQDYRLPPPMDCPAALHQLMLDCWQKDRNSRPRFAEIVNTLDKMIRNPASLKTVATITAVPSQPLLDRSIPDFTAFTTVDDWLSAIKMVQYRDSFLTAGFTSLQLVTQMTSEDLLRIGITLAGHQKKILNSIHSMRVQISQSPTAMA
To be noted: at 10 µM.

In test [2] the target is T2, Ephrin type-B receptor 2 (Homo sapiens) (UniProt P29323).
T2 sequence (whole entry): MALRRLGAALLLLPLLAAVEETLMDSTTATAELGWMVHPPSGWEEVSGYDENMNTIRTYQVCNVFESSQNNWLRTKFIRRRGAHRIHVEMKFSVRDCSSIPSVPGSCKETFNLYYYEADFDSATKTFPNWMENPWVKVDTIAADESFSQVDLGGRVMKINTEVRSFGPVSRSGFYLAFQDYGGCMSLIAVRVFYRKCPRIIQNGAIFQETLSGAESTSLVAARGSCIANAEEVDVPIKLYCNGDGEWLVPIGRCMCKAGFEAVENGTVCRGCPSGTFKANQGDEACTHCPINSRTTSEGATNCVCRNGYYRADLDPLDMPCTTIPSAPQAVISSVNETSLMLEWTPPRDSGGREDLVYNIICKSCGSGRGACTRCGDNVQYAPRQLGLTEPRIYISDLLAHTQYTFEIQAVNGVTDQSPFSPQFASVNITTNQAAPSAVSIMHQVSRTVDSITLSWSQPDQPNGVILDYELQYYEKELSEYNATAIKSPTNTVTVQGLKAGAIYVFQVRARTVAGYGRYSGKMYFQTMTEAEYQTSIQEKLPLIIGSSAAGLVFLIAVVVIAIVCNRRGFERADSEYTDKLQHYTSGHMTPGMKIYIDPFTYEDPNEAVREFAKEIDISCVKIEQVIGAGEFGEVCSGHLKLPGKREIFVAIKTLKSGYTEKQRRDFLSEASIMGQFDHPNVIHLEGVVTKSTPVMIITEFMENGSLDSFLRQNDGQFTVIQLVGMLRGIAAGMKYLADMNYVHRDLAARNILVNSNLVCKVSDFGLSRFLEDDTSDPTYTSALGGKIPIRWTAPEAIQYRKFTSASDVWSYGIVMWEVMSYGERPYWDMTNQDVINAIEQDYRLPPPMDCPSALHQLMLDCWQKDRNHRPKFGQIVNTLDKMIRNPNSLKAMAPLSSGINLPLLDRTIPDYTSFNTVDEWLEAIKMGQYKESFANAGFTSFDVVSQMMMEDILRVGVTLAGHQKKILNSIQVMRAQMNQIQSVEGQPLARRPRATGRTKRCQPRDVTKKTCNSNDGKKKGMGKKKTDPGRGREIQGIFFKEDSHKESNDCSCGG
To be noted: at 1 µM.

Test [3] deals with T2, Ephrin type-B receptor 2 (Homo sapiens). The note with it: at 10 µM.
The target in test [4] is T3, Ephrin type-B receptor 3 (Homo sapiens) (UniProt P54753).
T3 sequence (whole entry): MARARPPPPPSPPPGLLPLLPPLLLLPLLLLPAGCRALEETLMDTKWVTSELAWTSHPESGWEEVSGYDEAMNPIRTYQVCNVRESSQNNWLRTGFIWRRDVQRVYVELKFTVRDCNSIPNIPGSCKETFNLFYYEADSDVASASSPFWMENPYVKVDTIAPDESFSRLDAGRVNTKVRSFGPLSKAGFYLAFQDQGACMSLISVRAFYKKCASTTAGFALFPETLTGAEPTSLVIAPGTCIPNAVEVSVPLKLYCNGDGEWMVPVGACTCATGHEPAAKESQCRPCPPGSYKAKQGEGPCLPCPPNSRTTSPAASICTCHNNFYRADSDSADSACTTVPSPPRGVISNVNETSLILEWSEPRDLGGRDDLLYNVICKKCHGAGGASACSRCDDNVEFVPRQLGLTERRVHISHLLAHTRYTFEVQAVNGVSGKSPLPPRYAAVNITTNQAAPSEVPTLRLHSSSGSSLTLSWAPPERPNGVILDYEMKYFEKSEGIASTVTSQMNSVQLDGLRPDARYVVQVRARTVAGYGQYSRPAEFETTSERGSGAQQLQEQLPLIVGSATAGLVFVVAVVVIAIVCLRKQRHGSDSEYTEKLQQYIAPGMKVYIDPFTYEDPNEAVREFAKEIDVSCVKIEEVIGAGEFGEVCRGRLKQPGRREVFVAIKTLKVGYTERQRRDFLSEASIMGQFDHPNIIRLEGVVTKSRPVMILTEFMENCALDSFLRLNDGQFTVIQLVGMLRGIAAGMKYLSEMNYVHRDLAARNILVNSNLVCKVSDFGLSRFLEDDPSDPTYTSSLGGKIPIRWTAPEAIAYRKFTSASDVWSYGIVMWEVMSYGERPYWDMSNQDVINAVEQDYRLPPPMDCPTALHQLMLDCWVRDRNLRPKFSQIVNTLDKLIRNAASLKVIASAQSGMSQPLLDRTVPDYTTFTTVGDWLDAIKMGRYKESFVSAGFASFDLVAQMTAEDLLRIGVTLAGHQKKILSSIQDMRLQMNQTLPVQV
To be noted: at 1 µM.

In test [5] the target is T3, Ephrin type-B receptor 3 (Homo sapiens). To be noted: at 10 µM.
The target of test [6] is T4, Ephrin type-B receptor 4 (Homo sapiens) (UniProt P54760).
T4 sequence (whole entry): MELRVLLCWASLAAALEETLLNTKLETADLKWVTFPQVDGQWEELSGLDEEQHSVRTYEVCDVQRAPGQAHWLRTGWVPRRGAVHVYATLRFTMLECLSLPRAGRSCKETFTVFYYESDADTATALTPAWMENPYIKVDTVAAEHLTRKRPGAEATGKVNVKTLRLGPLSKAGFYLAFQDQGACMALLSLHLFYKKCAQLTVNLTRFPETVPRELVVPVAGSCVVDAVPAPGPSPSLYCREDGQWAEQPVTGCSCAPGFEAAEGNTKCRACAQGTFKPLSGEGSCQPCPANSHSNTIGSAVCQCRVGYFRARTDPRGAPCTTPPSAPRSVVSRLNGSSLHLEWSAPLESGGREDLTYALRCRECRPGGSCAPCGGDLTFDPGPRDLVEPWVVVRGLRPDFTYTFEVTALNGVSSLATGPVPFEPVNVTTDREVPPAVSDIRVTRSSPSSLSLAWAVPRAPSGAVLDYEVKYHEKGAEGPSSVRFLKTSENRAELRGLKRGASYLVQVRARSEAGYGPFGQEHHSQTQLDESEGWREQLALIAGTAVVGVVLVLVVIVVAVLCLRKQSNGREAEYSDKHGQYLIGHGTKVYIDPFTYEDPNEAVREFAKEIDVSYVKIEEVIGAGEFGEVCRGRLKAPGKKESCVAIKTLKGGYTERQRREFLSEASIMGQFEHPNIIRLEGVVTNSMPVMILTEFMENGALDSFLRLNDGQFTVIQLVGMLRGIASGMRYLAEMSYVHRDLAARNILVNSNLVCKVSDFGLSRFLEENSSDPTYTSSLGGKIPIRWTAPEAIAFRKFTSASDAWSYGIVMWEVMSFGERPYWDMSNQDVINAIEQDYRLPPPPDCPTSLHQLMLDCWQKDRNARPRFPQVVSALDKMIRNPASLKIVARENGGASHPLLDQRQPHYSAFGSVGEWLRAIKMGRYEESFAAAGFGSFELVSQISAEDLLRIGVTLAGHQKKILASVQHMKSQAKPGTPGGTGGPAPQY
To be noted: at 1 µM.

Test [7] deals with T4, Ephrin type-B receptor 4 (Homo sapiens). The note with it: at 10 µM.
Test [8] concerns the target Receptor tyrosine-protein kinase erbB-4 (Homo sapiens) (UniProt Q15303). The note with it: at 1 µM.
Test [9] has the same target. To be noted: at 10 µM.
Test [10] addresses Focal adhesion kinase 1 (Homo sapiens) (UniProt Q05397). To be noted: at 1 µM.

We go through 1 compound from ChEMBL document CHEMBL2218924, “A broad activity screen in support of a chemogenomic map for kinase signalling research and drug discovery” (Biochem J, 2013).

By residual activity is commonly meant the signal under treatment as a percentage of the control signal.

Receptor tyrosine-protein kinase erbB-4 (Homo sapiens), sequence (Q15303 whole entry): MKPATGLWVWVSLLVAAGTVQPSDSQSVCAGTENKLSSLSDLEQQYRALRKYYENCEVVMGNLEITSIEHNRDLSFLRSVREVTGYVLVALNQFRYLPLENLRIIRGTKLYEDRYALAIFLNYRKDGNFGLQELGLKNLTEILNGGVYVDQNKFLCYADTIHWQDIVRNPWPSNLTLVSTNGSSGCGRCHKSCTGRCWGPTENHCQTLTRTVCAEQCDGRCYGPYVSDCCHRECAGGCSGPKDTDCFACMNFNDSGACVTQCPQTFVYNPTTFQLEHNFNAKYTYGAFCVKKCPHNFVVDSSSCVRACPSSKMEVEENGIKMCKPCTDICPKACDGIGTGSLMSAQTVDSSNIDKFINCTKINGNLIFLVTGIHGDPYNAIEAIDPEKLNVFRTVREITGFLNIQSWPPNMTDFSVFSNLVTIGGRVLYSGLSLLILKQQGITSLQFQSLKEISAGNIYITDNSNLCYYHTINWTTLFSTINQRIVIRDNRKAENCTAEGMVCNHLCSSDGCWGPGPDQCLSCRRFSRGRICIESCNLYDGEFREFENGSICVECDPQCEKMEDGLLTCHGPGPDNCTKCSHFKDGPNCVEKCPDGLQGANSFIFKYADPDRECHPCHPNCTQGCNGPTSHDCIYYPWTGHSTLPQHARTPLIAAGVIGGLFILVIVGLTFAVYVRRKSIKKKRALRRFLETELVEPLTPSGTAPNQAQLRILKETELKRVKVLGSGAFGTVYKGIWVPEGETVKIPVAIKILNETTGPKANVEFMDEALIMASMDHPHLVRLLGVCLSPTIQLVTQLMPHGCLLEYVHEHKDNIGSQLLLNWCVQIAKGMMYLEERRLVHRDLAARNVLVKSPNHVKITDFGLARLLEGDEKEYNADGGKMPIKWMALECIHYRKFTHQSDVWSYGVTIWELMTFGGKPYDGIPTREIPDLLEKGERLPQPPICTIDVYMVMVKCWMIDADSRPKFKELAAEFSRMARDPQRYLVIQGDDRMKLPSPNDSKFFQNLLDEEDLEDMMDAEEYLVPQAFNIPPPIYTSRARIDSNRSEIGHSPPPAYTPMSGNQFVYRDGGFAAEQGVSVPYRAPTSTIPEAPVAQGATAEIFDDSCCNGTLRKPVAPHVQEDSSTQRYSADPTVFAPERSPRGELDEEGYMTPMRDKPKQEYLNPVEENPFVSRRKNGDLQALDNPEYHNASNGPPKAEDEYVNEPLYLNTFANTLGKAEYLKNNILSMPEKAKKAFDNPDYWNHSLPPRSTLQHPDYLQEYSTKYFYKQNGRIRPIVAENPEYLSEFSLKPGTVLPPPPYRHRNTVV
Focal adhesion kinase 1 (Homo sapiens), sequence (Q05397 2-1052 limits assumed): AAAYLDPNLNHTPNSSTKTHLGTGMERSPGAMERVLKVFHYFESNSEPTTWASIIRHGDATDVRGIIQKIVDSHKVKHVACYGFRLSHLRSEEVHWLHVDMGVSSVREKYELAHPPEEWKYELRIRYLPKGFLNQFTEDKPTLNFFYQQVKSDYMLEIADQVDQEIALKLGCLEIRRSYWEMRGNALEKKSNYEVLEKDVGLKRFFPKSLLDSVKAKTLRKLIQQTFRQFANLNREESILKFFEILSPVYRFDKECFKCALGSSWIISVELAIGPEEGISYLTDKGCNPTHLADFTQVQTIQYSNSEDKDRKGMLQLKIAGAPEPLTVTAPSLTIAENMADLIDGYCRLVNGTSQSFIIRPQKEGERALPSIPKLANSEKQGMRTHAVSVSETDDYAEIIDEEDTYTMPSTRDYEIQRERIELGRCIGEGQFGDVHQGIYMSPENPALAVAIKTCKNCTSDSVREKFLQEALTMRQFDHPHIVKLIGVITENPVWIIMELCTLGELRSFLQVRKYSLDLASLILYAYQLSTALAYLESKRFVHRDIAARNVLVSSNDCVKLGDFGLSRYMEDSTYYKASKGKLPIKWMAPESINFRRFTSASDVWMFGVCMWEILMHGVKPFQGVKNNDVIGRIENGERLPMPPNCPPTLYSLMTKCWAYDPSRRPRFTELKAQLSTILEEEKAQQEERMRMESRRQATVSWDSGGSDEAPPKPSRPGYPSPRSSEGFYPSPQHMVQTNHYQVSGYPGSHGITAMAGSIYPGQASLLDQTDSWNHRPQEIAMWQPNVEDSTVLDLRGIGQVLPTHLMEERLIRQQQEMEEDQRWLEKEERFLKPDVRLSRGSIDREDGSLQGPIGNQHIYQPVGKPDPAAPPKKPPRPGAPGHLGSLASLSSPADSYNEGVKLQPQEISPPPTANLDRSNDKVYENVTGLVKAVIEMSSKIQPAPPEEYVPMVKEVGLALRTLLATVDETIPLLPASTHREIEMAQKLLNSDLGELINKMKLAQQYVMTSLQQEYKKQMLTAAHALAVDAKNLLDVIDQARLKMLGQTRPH

Take `CO[C@H]1[C@@H](OC)C[C@H](C)[C@@H](OC)C2=CC(=O)C=C(NC(=O)/C(C)=C/C=C/[C@H](OC)[C@@H](OC(N)=O)/C(C)=C/[C@@H]1C)C2=O`: the residual activity in [1] was 103%; in [2] it was 115%; in test [3], 128%; in test [4] it was 111% (inactive); in test [5], 102%; in test [6] it was 94%. Also, the residual activity is 113% in test [7], 92% in test [8], 67% in test [9] and 110% in test [10].
